For twelve molecules, activation, Potency and viability results are on record in PubChem BioAssay (NCATS).

“And” between values parts separate entries of the source, which are not always exact repeats. Equal entries are not always repeated. Inconclusive results are not listed. Unmarked numbers belong to inactive results. The source made the active and inactive calls. The call rests on the fitted dose curve; in most records, active means well fitted curve in the direction sought with a large enough effect; inconclusive means small, poorly fitted or top-dose-only effect, or another doubt; inactive means no such curve, though single readings can be large; an effect the other way counts as inactive or inconclusive.

For assay [1], the target named is Cellular tumor antigen p53 (Homo sapiens) (UniProt P04637). The assay is described as follows: Primary qHTS for small molecule compounds that upregulate eGFP-tagged delta133p53alpha (in N-terminal) cells. (AID 2060322). Further: nearly all actives have a fitted effect of over 75% in size. Further: potency means the concentration at half of the fitted maximal effect.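 On activation: series mostly up to about 56 µM; 0% = DMSO vehicle and 100% = reference activator.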 As to conditions: NCI-H358 eGFP-delta133p53alpha fluorescence, 24 h; activation: stronger effect = higher value. The essentials: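 NCI-H358 cells pre-induced 24 h with 10 ng/ml doxycycline to express N-terminal eGFP-delta133p53alpha, then dosed 24 h at 37C without doxycycline; fixed, Hoechst-stained, GFP intensity by laser scanning cytometry, normalized to DMSO (0%) and 57.5 uM 5-azacytidine (100%).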
For orientation: Quantitative high-throughput screening tests each substance at several concentrations.

Assay [2] deals with Aldehyde dehydrogenase, mitochondrial (Homo sapiens) (UniProt P05091). Description: qHTS for Inhibitors of the Aldehyde Dehydrogenase Family (ALDH2) Primary screen (AID 2061308).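 Further: plate controls were vehicle for no effect and reference inhibitor for full effect; nearly all actives have a fitted effect of over 55% in size.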
The target of assay [3] is Retinaldehyde dehydrogenase 3 (Homo sapiens) (UniProt P47895). The assay is described as follows: qHTS for Inhibitors of the Aldehyde Dehydrogenase Family (ALDH1A3) Primary screen (AID 2061315).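 Further: plate controls were DMSO vehicle for no effect and reference inhibitor for full effect.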
The nature of assay [4]: BET inhibitor-based combinations targeting novel dependencies in MECOM-rearranged (r) AML: SET-2 cell line (AID 2202231). Further: nearly all actives have a fitted effect of over 35% in size. Further: potency means the concentration at half of the fitted maximal effect.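 On viability: plate controls were DMSO treated cells for no effect and wells without cells for full effect.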 As to conditions: SET-2 AML cells viability, CellTiter-Glo luminescence, 48 h; viability: stronger effect = lower value, concentration not given here. The essentials:
(§1)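 Cells were plated at 500 per well and exposed to an 11-point dose series of each drug for 48 hr. Viability was measured by CellTiter-Glo luminescence, normalized to DMSO and empty-well controls, and summarized as AUC and per-cell-line Z-AUC.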
Background: ATP-based viability assays read luminescence as a measure of living cells.

Assay [5] is described as follows: BET inhibitor-based combinations targeting novel dependencies in MECOM-rearranged (r) AML: OCI-AML3 cell line (AID 2202232). Further: nearly all actives have a fitted effect of over 35% in size. Further: potency means the concentration at half of the fitted maximal effect. As to conditions: Potency: OCI-AML3 viability. The procedure, abridged: as §1
The nature of assay [6]: BET inhibitor-based combinations targeting novel dependencies in MECOM-rearranged (r) AML: UCSD-AML1 cell line (AID 2202235). Further: nearly all actives have a fitted effect of over 40% in size. Further: potency means the concentration at half of the fitted maximal effect. The procedure, abridged: (§2)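 Activity is given as area under the curve and as Z-AUC, mean-centred within each cell line. It comes from 11-point dose curves normalized to DMSO and empty wells. CellTiter-Glo luminescence was read after 48 hr drug exposure of 500 cells/well.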

Assay [7] is described as follows: BET inhibitor-based combinations targeting novel dependencies in MECOM-rearranged (r) AML: AML-194 cell line (AID 2202237; further: nearly all actives have a fitted effect of over 40% in size; further: potency means the concentration at half of the fitted maximal effect). The procedure, abridged: as §1
A short description of assay [8]: BET inhibitor-based combinations targeting novel dependencies in MECOM-rearranged (r) AML: MV-4-11 cell line (AID 2202233). Further: nearly all actives have a fitted effect of over 45% in size. Further: potency means the concentration at half of the fitted maximal effect. The essentials:
as §2

Assay [9] in a line: BET inhibitor-based combinations targeting novel dependencies in MECOM-rearranged (r) AML: HNT-34 cell line (AID 2202234). Further: nearly all actives have a fitted effect of over 35% in size. Further: potency means the concentration at half of the fitted maximal effect. The essentials: as §2
The nature of assay [10]: BET inhibitor-based combinations targeting novel dependencies in MECOM-rearranged (r) AML: AML-191 cell line (AID 2202236; further: nearly all actives have a fitted effect of over 35% in size; further: potency means the concentration at half of the fitted maximal effect). The procedure, abridged: as §1

Chain of Cellular tumor antigen p53 (Homo sapiens) (P04637 whole entry, looked up): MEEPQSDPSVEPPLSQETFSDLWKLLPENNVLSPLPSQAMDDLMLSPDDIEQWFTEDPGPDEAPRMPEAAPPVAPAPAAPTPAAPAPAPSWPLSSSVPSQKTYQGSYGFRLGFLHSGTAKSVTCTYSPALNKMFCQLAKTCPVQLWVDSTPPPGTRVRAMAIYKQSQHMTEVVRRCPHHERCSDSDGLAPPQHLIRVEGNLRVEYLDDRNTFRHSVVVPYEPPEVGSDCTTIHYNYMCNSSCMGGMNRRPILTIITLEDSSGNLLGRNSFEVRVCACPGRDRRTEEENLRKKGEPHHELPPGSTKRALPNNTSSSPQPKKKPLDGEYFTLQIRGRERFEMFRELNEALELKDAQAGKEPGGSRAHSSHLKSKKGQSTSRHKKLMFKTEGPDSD

For orientation: viability means a read-out of living cells in per cent, often relative to untreated cells. With `CC[C@H](NC(=O)[C@H](CS(=O)(=O)CC1CC1)N[C@@H](c1ccc(F)cc1)C(F)(F)F)C(=O)C(=O)NC1CC1`, the activation in [1] was 21.7%. In addition, the Potency entry in assay [2], in assay [3], in assay [5], in [6] and in [7] was “inactive” each time. Besides, the viability in assay [4] is 112%.

On to `CC(C)CC(=O)Nc1n[nH]c2c1CN(C(=O)C1CCN(C)CC1)C2(C)C`, for which the Potency in assay [1] is 6.11 µM (active) and 4.78 µM (active); in [4], 10.5 µM (active); in assay [8] it was 0.372 µM (active); in [9] it was 2.35 µM (active); in assay [6], 2.35 µM (active); in assay [10], 5.9 µM (active). The Potency entry in assay [2] and in assay [3] was “inactive” throughout.

`Cc1n[nH]c(C)c1Cc1sc2c(c1C(=O)N1C[C@H](O)CO1)c(=O)n(C)c(=O)n2CC(C)C`: the activation in [1] is 19.3% and -2.33%. Further, the Potency entry in [2], in [3], in assay [8], in [9], in assay [6] and in assay [7] was “inactive” throughout. In addition, the viability in [4] is 111%.

`CCOc1cc(C(=O)Nc2ccc(Cl)c(-c3nc4ccccc4[nH]3)c2)cc(OCC)c1OCC`: the activation in assay [1] is 1.25% and 5.73%. The Potency result in [2], in assay [3] and in assay [7] was “inactive” in each case. Moreover, the Potency is 18.6 µM (active) in assay [4], 16.6 µM (active) in assay [8] and 14.8 µM (active) in assay [9].

In the case of `CCn1nnc2c(N3CCOCC3)nc(-c3ccc(NC(=O)Nc4ccc(C(=O)N5CCN(C)CC5)cc4)cc3)nc21`, in assay [1], the activation is 37.4% and 20.5%. Also, the Potency entry in assay [2] and in [3] was “inactive” in each case. Moreover, the Potency in assay [4] is 1.86 µM (active); in assay [8], 0.166 µM (active); in [9], 0.148 µM (active); in assay [6], 0.186 µM (active).

Regarding `N#CN1CCC[C@@H](n2nc(-c3ccc(Oc4ccc(F)cc4F)cc3)c(C(N)=O)c2N)C1`, in [1], the activation was -16.1%. Also, the Potency result in assay [2], in assay [3] and in assay [7] was “inactive” in each case. The viability in assay [4] was 107%. Further, the Potency in assay [5] was 10.5 µM (active).

Consider `Cn1ncnc1[C@H]1c2n[nH]c(=O)c3cc(F)cc(c23)N[C@@H]1c1ccc(F)cc1`, for which the activation in assay [1] was -4.3% and 20.1%. Besides, the Potency entry in assay [2] and in assay [3] was “inactive” each time. The Potency in assay [4] was 3.72 µM (active); in assay [8] it was 0.0332 µM (active); in [9], 0.166 µM (active); in assay [10] it was 1.86 µM (active); in assay [7], 1.86 µM (active).

For the molecule `CN(C)C(=O)c1ccc(S(=O)(=O)c2ccc(NC(=O)[C@@](C)(O)C(F)(F)F)c(Cl)c2)cc1`, the activation in assay [1] is 17.9% and -11.6%. Also, the Potency result in assay [2], in assay [3] and in assay [6] was “inactive” throughout. Also, the Potency in assay [4] is 7.42 µM (active); in [8] it was 4.68 µM (active).

As for `CCCOc1ccn2c(C(C)=O)cc(-c3ccccc3S(C)(=O)=O)c2c1`, in assay [1], the activation was -0.333%. In addition, the Potency entry in assay [2], in assay [3], in [6] and in assay [7] was “inactive” throughout. In addition, the viability in [4] is 93%. Also, the Potency in [8], in assay [9] and in assay [10] was 18.6 µM (active) each time.

As to `Nc1ncnc2c1C(=O)N(c1ccc(C3CCC(CC(=O)O)CC3)cc1)CCO2` (stereo not given), the activation in assay [1] is 18.6%. Moreover, the Potency entry in assay [2], in assay [3], in assay [8], in assay [9], in [6] and in assay [10] was “inactive” in each case. Also, the Potency result in assay [7] was “inactive”. Further, in assay [4], the viability is 105%.

With `Cc1cc(-c2cc(OC(=O)c3ccccc3)ccc2Cl)cc2nnc(Nc3ccc(OCCN4CCCC4)cc3)nc12`, the activation in [1] is -29.5%. For the same molecule, the Potency result in [2], in assay [3], in assay [8] and in assay [10] was “inactive” each time. In addition, in assay [4], the viability was 115%. Moreover, in [9], the Potency is 0.456 µM (active).

For `COc1cc(Nc2nc3ccccc3nc2NS(=O)(=O)c2ccc(NC(=O)c3ccc(C)c(OC)c3)cc2)cc(OC)c1`, the activation in assay [1] is -16.4% and -17%. Moreover, the Potency result in [2], in assay [3], in [8], in assay [9], in [6] and in [7] was “inactive” in each case. Also, the viability in assay [4] was 111%.
